Assay results as given in PubChem BioAssay.
Calls of active or inactive are those of the source.

Key:
[1] = system: Plasmodium falciparum Sir2 (PF13_0152, Sir2A); assay: pfSir2 binders on small-molecule microarrays, primary screen, biochemical, small-molecule microarray, 635 nm fluorescence (AID 1098); details: small-molecule microarray binding, fluorescence 635 nm; higher = more signal;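 also: score merges spot fluorescence intensity with its signal-to-noise ratio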
[2] = small-molecule microarray binders of probe aDKK1, primary screen, biochemical, biotinylated probe, 635/667 nm fluorescence (AID 1099); details: higher = more signal;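 also: score merges 667nm spot fluorescence with signal to noise across triplicate slides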
[3] = small-molecule microarray binders of probe aCHRDL2, primary screen, biochemical, biotinylated probe, 635/667 nm fluorescence (AID 1100); details: higher = more signal
[4] = splicing luciferase reporter signal modulators, primary screen, spliceosome inhibition project, cell-based, HEK293, splice +/- reporter (AID 1101); details: luminescence, 24 h, higher = more signal, called active from +8 up or from −8 down;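 also: HEK293 cells carrying a splicing-competent luciferase reporter gene; test concentration not given here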
[5] = biological target: Fibroblast growth factor 10 (Homo sapiens) (UniProt O15520); assay: FGF10 binders on small-molecule microarrays, primary screen, biochemical, small-molecule microarray, 635 nm fluorescence (AID 1102); details: FGF10 binding, fluorescence 635 nm, higher = more signal
Chain of Fibroblast growth factor 10 (Homo sapiens) (O15520 whole entry, looked up): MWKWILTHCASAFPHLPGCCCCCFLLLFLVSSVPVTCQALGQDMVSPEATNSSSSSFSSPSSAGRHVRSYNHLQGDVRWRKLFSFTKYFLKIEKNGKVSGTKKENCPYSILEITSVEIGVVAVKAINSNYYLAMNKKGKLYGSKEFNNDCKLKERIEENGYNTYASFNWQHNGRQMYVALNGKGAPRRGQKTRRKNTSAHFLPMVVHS

[6] = system: glycogen synthase kinase-3 (GSK3A per assay name; protocol says GSK3B); assay: GSK3 binders on small-molecule microarrays, primary screen, biochemical, small-molecule microarray, 635 nm fluorescence, GSK3A (AID 1103); details: small-molecule microarray binding, fluorescence 635 nm; higher = more signal; also: the record names both GSK3A and GSK3B
[7] = biological target: Epidermal growth factor receptor (Homo sapiens) (UniProt P00533); assay: EGFR binders on small-molecule microarrays, primary screen, biochemical, small-molecule microarray, 635 nm fluorescence (AID 1104); details: EGFR binding, higher = more signal;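 also: score merges 667 nm emission intensity with spot signal to noise over triplicate slides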
Chain of Epidermal growth factor receptor (Homo sapiens) (P00533 whole entry, looked up): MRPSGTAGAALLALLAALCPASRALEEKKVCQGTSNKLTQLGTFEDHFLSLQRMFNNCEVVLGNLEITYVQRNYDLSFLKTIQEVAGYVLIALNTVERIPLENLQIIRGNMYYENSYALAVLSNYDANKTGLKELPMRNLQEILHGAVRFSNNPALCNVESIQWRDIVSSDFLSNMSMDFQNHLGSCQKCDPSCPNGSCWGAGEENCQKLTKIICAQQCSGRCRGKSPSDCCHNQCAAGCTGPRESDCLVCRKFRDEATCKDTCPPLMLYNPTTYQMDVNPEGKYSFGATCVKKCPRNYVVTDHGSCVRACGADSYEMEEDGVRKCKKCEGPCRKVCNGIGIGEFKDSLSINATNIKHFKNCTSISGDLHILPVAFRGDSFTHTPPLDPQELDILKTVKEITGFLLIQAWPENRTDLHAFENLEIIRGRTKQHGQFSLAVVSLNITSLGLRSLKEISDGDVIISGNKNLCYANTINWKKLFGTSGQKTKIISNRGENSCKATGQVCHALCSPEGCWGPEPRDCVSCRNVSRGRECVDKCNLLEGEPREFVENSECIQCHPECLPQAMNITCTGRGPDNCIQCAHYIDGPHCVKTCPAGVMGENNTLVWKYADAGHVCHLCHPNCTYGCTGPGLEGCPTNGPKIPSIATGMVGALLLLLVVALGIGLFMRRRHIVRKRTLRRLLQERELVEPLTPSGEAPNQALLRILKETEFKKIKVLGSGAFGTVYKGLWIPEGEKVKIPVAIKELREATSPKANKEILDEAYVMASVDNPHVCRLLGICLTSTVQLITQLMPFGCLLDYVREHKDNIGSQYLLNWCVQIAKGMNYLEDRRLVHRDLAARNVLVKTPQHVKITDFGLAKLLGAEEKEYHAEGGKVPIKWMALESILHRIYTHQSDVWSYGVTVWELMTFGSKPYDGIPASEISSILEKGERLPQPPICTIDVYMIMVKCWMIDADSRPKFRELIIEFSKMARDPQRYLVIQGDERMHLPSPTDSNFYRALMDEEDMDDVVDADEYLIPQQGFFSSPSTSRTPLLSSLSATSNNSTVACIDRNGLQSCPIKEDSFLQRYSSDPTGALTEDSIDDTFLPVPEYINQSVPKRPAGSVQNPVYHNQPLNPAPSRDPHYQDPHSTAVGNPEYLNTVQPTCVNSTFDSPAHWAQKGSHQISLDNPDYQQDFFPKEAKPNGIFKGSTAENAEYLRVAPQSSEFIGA

[8] = biological target: Follistatin-related protein 3 (Homo sapiens) (UniProt O95633); assay: FSTL3 binders on small-molecule microarrays, primary screen, biochemical, small-molecule microarray, 635 nm fluorescence (AID 1105); details: FSTL3 binding, higher = more signal;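 also: score merges emission near 667 nm and signal to noise per printed spot across three slides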
Chain of Follistatin-related protein 3 (Homo sapiens) (O95633 whole entry, looked up): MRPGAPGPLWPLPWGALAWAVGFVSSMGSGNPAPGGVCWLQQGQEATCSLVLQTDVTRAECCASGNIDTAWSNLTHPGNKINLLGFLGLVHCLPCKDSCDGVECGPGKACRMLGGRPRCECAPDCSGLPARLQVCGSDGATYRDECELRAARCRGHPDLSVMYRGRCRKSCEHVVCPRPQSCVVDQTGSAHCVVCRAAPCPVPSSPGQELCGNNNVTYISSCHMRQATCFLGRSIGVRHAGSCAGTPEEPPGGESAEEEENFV

[9] = biological target: Dickkopf-related protein 1 (Homo sapiens) (UniProt O94907); assay: DKK1 binders on small-molecule microarrays, primary screen, biochemical, small-molecule microarray, 635 nm fluorescence scan (AID 1106); details: DKK1 binding, higher = more signal;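 also: score merges emission near 667 nm with signal to noise over three replicate slides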
Chain of Dickkopf-related protein 1 (Homo sapiens) (O94907 whole entry, looked up): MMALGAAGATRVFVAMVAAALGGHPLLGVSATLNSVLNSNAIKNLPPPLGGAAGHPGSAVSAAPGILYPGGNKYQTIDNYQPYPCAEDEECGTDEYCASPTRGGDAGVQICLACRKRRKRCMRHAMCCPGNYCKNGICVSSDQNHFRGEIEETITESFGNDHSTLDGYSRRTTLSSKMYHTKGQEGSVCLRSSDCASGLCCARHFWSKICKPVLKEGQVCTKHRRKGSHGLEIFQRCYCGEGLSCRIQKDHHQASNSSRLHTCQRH

[10] = system: Inhibin beta A chain (activin A); assay: INHBA (activin A) binders on microarrays, primary screen, biochemical, small-molecule microarray, 635 nm fluorescence scan (AID 1107); details: small-molecule microarray binding, higher = more signal;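 also: mouse activin A protein probed at 4.33 µg/mL on printed slides; score merges bound-protein fluorescence near 667 nm with spot signal-to-noise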
[11] = system: Human papillomavirus type 1a protein E7 (residues 44-93); assay: HPV1a E7 fragment binders on microarrays, primary screen, biochemical, small-molecule microarray, residues 44-93, 635 nm fluorescence (AID 1108); details: small-molecule microarray binding, fluorescence 635 nm; higher = more signal;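 also: E7 fragment applied at 1 µg/mL in TBST for 1 h at 4 C; score combines spot fluorescence with its signal to noise ratio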
[12] = modulators of HCV replicon luciferase signal, primary screen, HCV replication inhibitor project, Huh7 cells, luciferase reporter (AID 1109); details: 48 h, higher = more signal;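 also: huh7 hepatoma cells harbouring a luciferase neomycin HCV replicon reporter; luciferase luminescence as measure of HCV replicon replication; test concentration not given here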
[13] = biological target: Left-right determination factor 2 (Homo sapiens) (UniProt O00292); assay: LEFTY2 binders on small-molecule microarrays, primary screen, biochemical, small-molecule microarray, 635 nm fluorescence scan (AID 1110); details: LEFTY2 binding, higher = more signal
Chain of Left-right determination factor 2 (Homo sapiens) (O00292 whole entry, looked up): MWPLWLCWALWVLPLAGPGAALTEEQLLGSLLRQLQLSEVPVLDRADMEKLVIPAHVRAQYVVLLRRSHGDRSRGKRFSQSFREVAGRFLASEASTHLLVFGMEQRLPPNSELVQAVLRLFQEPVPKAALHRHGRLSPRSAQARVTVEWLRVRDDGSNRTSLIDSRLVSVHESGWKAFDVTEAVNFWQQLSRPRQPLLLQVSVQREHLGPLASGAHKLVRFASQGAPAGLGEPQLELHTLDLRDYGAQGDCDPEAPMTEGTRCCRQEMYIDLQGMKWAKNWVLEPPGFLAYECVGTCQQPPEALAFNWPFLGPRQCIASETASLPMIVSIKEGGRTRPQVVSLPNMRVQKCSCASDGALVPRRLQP

[14] = biological target: Calmodulin-1 (Homo sapiens) (UniProt P0DP23); assay: CALM1 binders on microarrays, EGTA buffer, profiling panel, biochemical, small-molecule microarray, Cy5-labelled CALM1 (AID 1111); details: Cy5-CALM1 binding fluorescence, higher = more signal;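 also: labelled calmodulin applied in Tris saline Tween buffer holding calcium plus EGTA and DTT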
[15] = biological target: Calmodulin-1 (Homo sapiens) (UniProt P0DP23); assay: calcium-bound CALM1 binders on microarrays, profiling panel, artefact control for SMM control-protein annotation, biochemical, small-molecule microarray, Cy5-labelled CALM1, plus calcium (AID 1112); details: Cy5-CALM1 binding fluorescence, higher = more signal;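 also: score merges spot fluorescence with signal to noise from triplicate slides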
[16] = small-molecule microarray binders of probe aWnt5a, primary screen, biochemical, biotinylated probe, 635/667 nm fluorescence (AID 1113); details: higher = more signal;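 also: score merges 667 nm fluorescence intensity with signal-to-noise per printed feature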
[17] = small-molecule microarray binders of probe aShh, primary screen, biochemical, biotinylated probe, 635/667 nm fluorescence (AID 1114); details: higher = more signal;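 also: probe is biotin-labelled aShh protein from a stem cell growth factor screen; measures binding of labelled protein to compounds printed on the slide; score merges feature fluorescence at 667 nm with signal-to-noise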
[18] = small-molecule microarray binders of probe aNog, primary screen, biochemical, biotinylated probe, 635/667 nm fluorescence (AID 1115); details: higher = more signal;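 also: probe is biotinylated aNog protein used at 0.15 µg/mL for 1 h at 4 C; z-score combines 667 nm fluorescence of each spot with its signal to noise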
[19] = biological target: Torsin-1A-interacting protein 1 (Homo sapiens) (UniProt Q5JTV8); assay: LAP1 binders from COS7 cell lysate, primary screen, small-molecule microarray, 635/667 nm fluorescence (AID 1116); details: COS7-hLAP1 lysate binding, 635 nm fluorescence, higher = more signal
Chain of Torsin-1A-interacting protein 1 (Homo sapiens) (Q5JTV8 whole entry, looked up): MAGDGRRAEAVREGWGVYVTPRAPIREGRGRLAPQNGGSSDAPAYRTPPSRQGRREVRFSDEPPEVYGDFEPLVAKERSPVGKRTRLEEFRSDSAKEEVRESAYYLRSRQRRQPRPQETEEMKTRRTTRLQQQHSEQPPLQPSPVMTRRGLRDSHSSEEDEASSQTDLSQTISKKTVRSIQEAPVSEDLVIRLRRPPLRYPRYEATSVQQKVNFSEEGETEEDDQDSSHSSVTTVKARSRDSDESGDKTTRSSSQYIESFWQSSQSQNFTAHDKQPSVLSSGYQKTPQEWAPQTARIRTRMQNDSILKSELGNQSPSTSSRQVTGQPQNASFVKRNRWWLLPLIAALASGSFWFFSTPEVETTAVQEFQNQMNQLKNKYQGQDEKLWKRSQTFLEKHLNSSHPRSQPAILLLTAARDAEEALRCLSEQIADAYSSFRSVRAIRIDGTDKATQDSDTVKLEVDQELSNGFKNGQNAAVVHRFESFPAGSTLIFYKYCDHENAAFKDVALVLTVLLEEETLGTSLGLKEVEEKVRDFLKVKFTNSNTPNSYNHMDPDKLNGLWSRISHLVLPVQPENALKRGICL

[20] = biological target: Alpha-bungarotoxin (Bungarus multicinctus) (UniProt P60615); assay: alpha-bungarotoxin binders on microarray, profiling panel, artefact control for SMM control protein annotation, biochemical, small-molecule microarray, Alexa647 label, 635/667 nm fluorescence (AID 1117); details: alpha-BTX-A647 binding fluorescence, higher = more signal
Chain of Alpha-bungarotoxin (Bungarus multicinctus) (P60615 whole entry, looked up): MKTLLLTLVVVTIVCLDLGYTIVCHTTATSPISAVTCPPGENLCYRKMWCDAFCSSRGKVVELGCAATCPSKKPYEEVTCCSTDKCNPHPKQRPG

Compound | composite z-score [1] | composite z-score [2] | composite z-score [3] | z-score [4] | composite z-score [5] | composite z-score [6] | composite z-score [7] | composite z-score [8] | composite z-score [9] | composite z-score [10] | composite z-score [11] | z-score [12] | composite z-score [13] | composite z-score [14] | composite z-score [15] | composite z-score [16] | composite z-score [17] | composite z-score [18] | composite z-score [19] | composite z-score [20]
CN(C)c1ccc(C(O)C2C=CC3C(=O)NC(=O)C3N2Nc2ccccn2)cc1 (stereo not given) | 1.15 | 0.206 | 0.201 | 0.936 (inactive) | 0.79 | 0.464 | 0.729 | 1.45 | 1.3 | 0.921 | 1.34 | -0.125 | 0.883 | -0.365 | -0.733 | -0.13 | -0.154 | 0.213 | -0.269 | 0.162
C[N+](C)(C)CCCCCCNC(=O)[C@@H]1C[C@@H]2C(=O)N3CCC[C@H]3C(=O)N2[C@@H]1c1ccc(O)cc1 | 1.1 | -0.0891 | 0.614 | -0.546 (inactive) | 1.37 | 1.2 | 1.23 | 1.46 | 1.25 | 0.578 | 0.279 | 0.501 | 0.994 | -0.31 | -0.887 | -0.0239 | -0.138 | -0.29 | 0.531 | 0.341
C=C(COC)/C(=C/C[C@H](OC(=O)c1ccncc1)c1ccccc1OCCO)c1cc(C(=O)OC)ccc1OC | 0.515 | -0.0213 | -0.331 | -0.0627 (inactive) | 1.25 | 0.684 | 0.0709 | 1.33 | 0.242 | 1 | 1.43 | -2.76 | 0.753 | -0.191 | -0.59 | -0.0687 | -0.494 | -0.145 | -0.353 | 0.251
O=C1CS(=O)(=O)C(c2cccc([N+](=O)[O-])c2)N1c1ccccc1 (stereo not given) | 0.175 | 0.913 | 0.157 | -0.856 (inactive) | 1.03 | 0.117 | 0.591 | 0.6 | 0.625 | 0.32 | -0.611 | -0.376 | 0.432 | 0.0568 | -0.177 | 0.157 | 0.122 | -0.217 | 1.49 | 1.98
[N-]=[N+]=Nc1ccccc1C[C@]1(C(=O)O)COC(c2ccc(OCCCO)cc2)=N1 | 1.15 | 0.336 | 0.829 | -1.08 (inactive) | -0.51 | -1.1 | -0.473 | -0.543 | -0.885 | 0.764 | 0.118 | 0.928 | -0.856 | 0.166 | 0.897 | 0.0718 | 0.232 | 0.253 | -0.811 | -0.215
CC1CC/C=C\[C@H]2OC34C=CCN(Cc5ccccc5)C(=O)[C@H]3N(C(CO)C(C)C)C(=O)[C@@H]4C2C(=O)O1 (stereo not given in full) | 0.659 | -0.239 | 0.146 | -0.124 (inactive) | -0.871 | -0.484 | -0.471 | -0.902 | -0.415 | 1.09 | -0.376 | -0.386 | -0.369 | -0.862 | -0.528 | -0.176 | -0.0709 | -0.12 | 0.344 | -0.677
CCOC(=O)[C@@H]1CCCCN1C(=O)C(=O)OC | 0.157 | -0.0335 | -0.402 | 1.11 (inactive) | 0.549 | 0.547 | 0.243 | 0.751 | 0.333 | -0.206 | 0.5 | -0.583 | 0.449 | -0.499 | -0.305 | -0.0684 | -0.0904 | -0.158 | -0.274 | 0.154
O=C(NCCN1CCOCC1)[C@@H]1c2ccccc2C(=O)N(C2Cc3ccccc3C2)[C@H]1c1ccc(CO)cc1 | 0.909 | 0.0974 | 0.852 | -1.38 (inactive) | -0.223 | 1.05 | -0.812 | -0.414 | -0.666 | -0.363 | 1.4 | -1.42 | -1.57 | -0.472 | -0.301 | -0.23 | -0.13 | -0.447 | 0.554 | 0.776
NC(=O)NCC#Cc1ccc2c(c1)[C@]1(C(=O)N2)[C@H](c2ccccc2OCCO)N2[C@H](c3ccccc3)[C@H](c3ccccc3)OC(=O)[C@H]2[C@@H]1C(=O)O | 1.27 | -0.103 | 0.435 | -0.724 (inactive) | -0.0931 | -0.397 | -0.218 | -0.085 | -0.266 | 0.894 | 1.27 | -0.331 | -0.351 | 0.505 | 0.629 | -0.169 | -0.0035 | -0.359 | 0.299 | 0.589
COC(=O)[C@@]1(Cc2ccc(OC)cc2)[C@H]2c3cc(C(=O)N(C)C)n(Cc4ccc(OC(F)(F)F)cc4)c3C[C@H]2CN1C(=O)c1ccccc1 | 0.518 | 0.34 | 1.15 | 1.32 (inactive) | -0.19 | -0.448 | -0.274 | -0.558 | -0.995 | 0.771 | 0.38 | -3.63 | -0.0954 | 0.417 | 0.267 | -0.0807 | 0.337 | 0.196 | 1.58 | -0.114
CC(C)NC(=O)[C@@]1(C)c2ccccc2C(=O)N(Cc2ccc(OC(F)(F)F)cc2)[C@H]1c1ccc(CO)cc1 | 1.43 | -0.0863 | 0.77 | -1.08 (inactive) | -0.962 | -0.85 | -1.43 | -1.19 | -1.25 | -1.03 | 0.0959 | -0.706 | -1.49 | -0.43 | 0.495 | -0.124 | -0.0833 | -0.472 | -0.284 | -0.94
